{"source": "PubChem BioAssay", "note": "Where a name gives a salt, the structure may show the parent alone. Unmarked numbers belong to inactive results. No rule for the calls is given here. Residues, ends and D or L forms follow the SMILES beside them. *: point of attachment. Tfa = O=C(C(F)(F)F)*", "data": [{"tested_on": "Aerobactin synthetase IucA (Klebsiella pneumoniae hvKP1)", "assay": "IucA enzyme inhibition, primary screen, biochemical, Spectrum library (AID 1346200);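 also: 100% = wells without compound and 0% = wells lacking enzyme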", "settings": "malachite green pyrophosphate, A620, at 8 µM, hits give low values", "units": {"activity remaining": "%"}, "values": [{"smiles": "Nc1ccn(C2O[C@H](CO)[C@@H](O)[C@@H]2O)c(=O)n1", "note": "(some centres undefined)", "activity remaining": 93.2}, {"smiles": "COc1c2ccoc2cc2oc(=O)ccc12", "activity remaining": 102}, {"smiles": "CN(C)CCc1c[nH]c2ccc(Cn3cncn3)cc12", "activity remaining": 102}, {"smiles": "CC(=O)Nc1ccccc1", "activity remaining": 103}, {"smiles": "CO[C@H]1[C@@H](O)[C@@H](C)O[C@H](O[C@H]2CCC3(C)C4CCC5(C)[C@@H](C6=CC(=O)OC6)CC[C@]5(O)[C@@H]4CC[C@]3(O)C2)[C@@H]1O", "note": "(some centres undefined)", "activity remaining": 113}, {"smiles": "CCN(CC)C(=O)N1CCN(C)CC1", "activity remaining": 118}, {"smiles": "COc1ccc(C2Sc3ccccc3N(CCN(C)C)C(=O)C2OC(C)=O)cc1", "note": "(centres undefined)", "activity remaining": 114}, {"smiles": "C[C@H]1O[C@@H](O[C@H]2[C@@H](O)C[C@H](O[C@H]3[C@@H](O)C[C@H](O[C@H]4CC[C@]5(C)C6C[C@@H](O)[C@]7(C)[C@@H](C8=CC(=O)OC8)CC[C@]7(O)C6CC[C@@H]5C4)O[C@@H]3C)O[C@@H]2C)C[C@H](O)[C@@H]1O", "note": "(some centres undefined)", "activity remaining": 118}, {"smiles": "CC(=O)Nc1c(I)cc(I)c(C(=O)O)c1I", "activity remaining": 119}, {"smiles": "COc1cc2cc3c4cc(OC)c(OC)cc4cc[n+]3c(C)c2cc1OC", "activity remaining": 95.4}, {"smiles": "CCc1cc(C(N)=S)ccn1", "activity remaining": 105}, {"smiles": "CC(=O)OCC(COC(C)=O)OC(C)=O", "activity remaining": 126}, {"smiles": "CCS(=O)(=O)CCn1c([N+](=O)[O-])cnc1C", "activity remaining": 124}, {"smiles": "O=c1c(-c2cc(O)c(O)c(O)c2)coc2cc(O)c(O)c(O)c12", "activity remaining": 93.2}, {"smiles": "COc1ccc2c(c1)CCC1C2CC[C@@]2(C)C1CC[C@@H]2O", "note": "(some centres undefined)", "activity remaining": 111}, {"smiles": "Cc1ccc(C(=O)c2ccc(CC(=O)O)n2C)cc1", "activity remaining": 120}, {"smiles": "COc1cccc2c1CCC1=CC(=O)CC[C@@]12C", "activity remaining": 111}, {"smiles": "NC(N)=NCCN1CCCCCCC1", "activity remaining": 104}, {"smiles": "C[N+](C)(C)CCOP(=O)([O-])OP(=O)(O)OC[C@H]1OC(n2ccc(N)nc2=O)[C@H](O)[C@@H]1O", "note": "(some centres undefined)", "activity remaining": 118}, {"smiles": "O=c1[nH]c(=O)n(C2C[C@H](O)[C@@H](CO)O2)cc1C(F)(F)F", "note": "(some centres undefined)", "activity remaining": 108}, {"smiles": "C[N+]1(C)C[C@H](O)[C@H](C(=O)[O-])C1", "activity remaining": 94.3}, {"smiles": "COc1ccc(C[C@H](N)C(=O)N[C@@H]2[C@@H](CO)OC(n3cnc4c(N(C)C)ncnc43)[C@@H]2O)cc1", "note": "(some centres undefined)", "activity remaining": 87.5}, {"smiles": "COc1ccc2c(C)cc(=O)oc2c1", "activity remaining": 92.2}, {"smiles": "COC(=O)C(N)CS", "note": "(centres undefined)", "activity remaining": 122}, {"smiles": "CC(=O)Oc1cc(-c2coc3cc(OC(C)=O)c(OC(C)=O)c(OC(C)=O)c3c2=O)cc(OC(C)=O)c1OC(C)=O", "activity remaining": 88.1}, {"smiles": "CC1(C)C[C@@H]2C(=O)CC[C@H]3O[C@]3(C)CC[C@H]21", "activity remaining": 110}, {"smiles": "Nc1c2ccccc2nc2ccccc12", "note": "(tested in a mixture with another compound)", "activity remaining": 112}, {"smiles": "CO[C@H]1C[C@H](O[C@H]2[C@H](C)[C@@H](OC3O[C@H](C)C[C@H](N(C)C)[C@H]3OC(C)=O)[C@@H](C)C[C@]3(CO3)C(=O)[C@H](C)[C@@H](OC(C)=O)[C@@H](C)[C@@H](C)OC(=O)[C@@H]2C)O[C@@H](C)[C@@H]1OC(C)=O", "note": "(some centres undefined)", "activity remaining": 116}, {"smiles": "NS(=O)(=O)c1cc2c(cc1Cl)NC(CSCc1ccccc1)=NS2(=O)=O", "activity remaining": 113}, {"smiles": "CN1CCC(=C2c3ccccc3CCc3sccc32)CC1", "activity remaining": 123}, {"smiles": "CCCCCC1C(=O)CCC1CC(=O)O", "note": "(centres undefined)", "activity remaining": 93.2}, {"smiles": "Oc1ccc(Cl)cc1Cc1cc(Cl)ccc1O", "activity remaining": 108}, {"smiles": "O=C(OCc1ccccc1)c1ccccc1", "activity remaining": 108}, {"smiles": "CCCc1cc(C(N)=S)ccn1", "activity remaining": 110}, {"smiles": "CC(C)C(NC(=O)C(Cc1ccc(O)cc1)NC(=O)C(NC(=O)C(F)(F)F)C(C)C)C(=O)O", "note": "(stereo not drawn) (Tfa-Val-Tyr-Val-OH; configuration not given here)", "activity remaining": 105}, {"smiles": "C#C[C@]1(O)CCC2C3CCC4=C(CCC(=O)C4)C3CC[C@@]21C", "note": "(some centres undefined)", "activity remaining": 109}, {"smiles": "CC(C)CCCC(C)[C@H]1CCC2C3CC=C4C[C@@H](O)CC[C@]4(C)C3CC[C@@]21C", "note": "(some centres undefined)", "activity remaining": 117}, {"smiles": "CC(=O)CC(c1ccccc1)c1c(O)c2ccccc2oc1=O", "note": "(centres undefined)", "activity remaining": 118}, {"smiles": "CC(CCC(=O)O)[C@H]1CCC2C3CC[C@@H]4C[C@H](O)CC[C@]4(C)C3CC[C@@]21C", "note": "(some centres undefined)", "activity remaining": 91.8}]}]}
